GLS inhibitor: inhibitors of human glutaminase (GLS); GLS enzymatic activity, qHTS titration; Potency, µM (titrated, usually from 45.5 µM), for the others: at the highest dose activity change, negative = inhibition, most hits filed as inhibitors; actives 0.21% (n = 410,000); AID 624170; further: on the % scale 0 is the no-effect control and ±100 the full control effect
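Assay buffer: 45 mM KH2PO4 pH 8.2, 0.02% Tween-20. hKGA acts on L-glutamine (1 mM solution added); product glutamate is reported by an oxidase/peroxidase Amplex Red coupling, with fluorescence taken at baseline and 30 min.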
HP1b binding inh: blocks HP1-beta chromodomain binding to methylated histone tails. AlphaScreen HP1-beta / biotin-H3K9me3 peptide binding. Potency, µM (series often up to 114 µM), without a hit: top-dose activity change, negative = inhibition, most hits filed as inhibitors. actives 0.56% (n = 390,000); further: nearly all actives have a fitted effect of over 70% in size
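AlphaScreen: HP1-beta (50 nM) preformed 30 min with biotin-H3(1-18)K9me3 peptide (50 nM) in PBS pH 7.4, 0.01% Tween-20. Compound added for 30 min at RT, then streptavidin donor/nickel chelate acceptor beads (10 ug/mL) for 30 min.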
JMJD2A Tudor: JMJD2A Tudor domain (human) inhibition | AlphaScreen JMJD2A-Tudor / H3K4me3 peptide binding | actives 4.4% (n = 390,000) | O75164 | Potency, µM (series often up to 114 µM), without a hit: at the highest dose activity change, negative = inhibition, hits mostly inhibitors | AID 504339; further: on the % scale 0 is the no-effect control and ±100 the full control effect; nearly all actives have a fitted effect of over 50% in size
Target sequence (O75164 whole entry, looked up, the tested form may be a part): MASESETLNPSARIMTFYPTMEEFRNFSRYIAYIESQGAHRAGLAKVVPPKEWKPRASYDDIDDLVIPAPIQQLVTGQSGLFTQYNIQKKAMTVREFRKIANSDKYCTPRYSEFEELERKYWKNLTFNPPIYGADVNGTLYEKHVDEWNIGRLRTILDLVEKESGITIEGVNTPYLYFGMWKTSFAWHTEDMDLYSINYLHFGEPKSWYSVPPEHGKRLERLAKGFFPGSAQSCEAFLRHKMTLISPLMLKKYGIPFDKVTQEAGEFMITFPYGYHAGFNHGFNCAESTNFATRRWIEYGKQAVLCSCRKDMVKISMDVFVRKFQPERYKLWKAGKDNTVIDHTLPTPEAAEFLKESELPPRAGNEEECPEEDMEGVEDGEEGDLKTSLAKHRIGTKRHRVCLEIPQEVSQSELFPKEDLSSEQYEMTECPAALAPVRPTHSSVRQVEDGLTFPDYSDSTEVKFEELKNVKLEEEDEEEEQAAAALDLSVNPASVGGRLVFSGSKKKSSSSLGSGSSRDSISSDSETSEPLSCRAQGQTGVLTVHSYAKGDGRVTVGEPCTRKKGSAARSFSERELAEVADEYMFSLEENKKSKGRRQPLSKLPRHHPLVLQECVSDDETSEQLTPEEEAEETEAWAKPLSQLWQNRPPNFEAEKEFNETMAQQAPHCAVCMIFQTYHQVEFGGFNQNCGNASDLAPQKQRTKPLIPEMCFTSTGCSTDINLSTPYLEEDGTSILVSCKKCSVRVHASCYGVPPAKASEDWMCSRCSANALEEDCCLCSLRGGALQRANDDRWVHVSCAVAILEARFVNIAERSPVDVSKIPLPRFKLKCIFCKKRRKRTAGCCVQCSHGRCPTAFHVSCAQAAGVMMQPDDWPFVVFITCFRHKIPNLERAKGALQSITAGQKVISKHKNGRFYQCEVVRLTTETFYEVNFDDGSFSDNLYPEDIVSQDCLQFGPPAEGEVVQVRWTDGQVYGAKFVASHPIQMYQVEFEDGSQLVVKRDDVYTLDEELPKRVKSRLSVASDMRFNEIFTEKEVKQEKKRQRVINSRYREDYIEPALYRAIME
BAZ2B inh: blocks human BAZ2B | Q9UIF8 | AlphaScreen BAZ2B-H3K14Ac peptide displacement | Potency, µM (top dose mostly 114 µM), inactives show at the top dose activity change, negative = inhibition, actives largely listed as inhibitors | actives 4.4% (n = 360,000); further: on the % scale 0 is the no-effect control and ±100 the full control effect; nearly all actives have a fitted effect of over 60% in size
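AlphaScreen displacement of biotin-H3(5-23)K14Ac peptide (50 nM final) from BAZ2B (50 nM final) in PBS pH 7.4, 0.01% Tween-20; complex preformed 30 min RT, then compounds (top 110 uM) 30 min RT, beads 20 min dark.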
G9a block: blocks human histone lysine methyltransferase G9a; G9a H3K9 monomethylation, AlphaScreen, 2 h; Potency, µM (top dose mostly 102 µM), for the others: top-dose activity, negative = inhibition, actives largely listed as inhibitors; actives 8.8% (n = 350,000); further: on the % scale 0 is the no-effect control and ±100 the full control effect; nearly all actives have a fitted effect of over 75% in size
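AlphaScreen read-out: biotin-H3K9 peptide (500 nM) methylation by 20 nM enzyme with 20 uM SAM, 2 h at room temperature after 15 min compound preincubation; anti-monomethyl H3K9 antibody plus donor/acceptor beads, 10 min dark.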
* = called active by the depositor; ? = inconclusive; · = not tested or not shown; [ ] = remark or other dose. Sampled rows, rich in hits. Any-hit rate of the full collection: about 10%. The call rests on the fitted dose curve; in most records, active means well fitted curve in the direction sought with a large enough effect; inconclusive means small, poorly fitted or top-dose-only effect, or another doubt; inactive means no such curve, though single readings can be large; an effect the other way counts as inactive or inconclusive. Potency means the concentration at half of the fitted maximal effect.

SMILES | GLS inhibitor | HP1b binding inh | JMJD2A Tudor | BAZ2B inh | G9a block
O=C(CCc1ccccc1)N(Cc1cccnc1)c1nc2c(F)cc(F)cc2s1 | -20.3% | 34.9% | -16.9% | -2.2% | 4.1%[59 µM]
COc1ccc(/C=C2\CCCC(C(=O)C(F)(F)F)=C2O)cc1 | 4.0% | 31.0% | -3.6% | 11.5% | 8.91µM*
O=C1CN=C(Nc2ccccc2)N1Cc1cccs1 | -1.7% | 41.6% | -10.0% | 2.8%[57.1 µM] | 79.4µM*
COc1ccc(C2=CC(=O)C[C@H](COCc3ccccc3)N(C(=O)OC(C)(C)C)O2)cc1 | 8.8% | 35.1% | -13.7% | · | ·
Cc1nnc(C)c2c(C)n(-c3ccc(Cl)c(N)c3)c(C)c12 | -10.2% | -9.0% | ? | -32.7% | 56.2µM*
COc1cccc(NC(=O)CC2C(=O)OCCN2Cc2ccccc2)c1 (stereo unspecified) | -0.3% | 86.8% | -8.2% | -0.3% | -31.6%[59 µM]
Cc1ccc([N+](=O)[O-])cc1NCC(=O)NN | -3.6% | 21.5% | -4.1% | -15.3% | 12.7%
CCOC(=O)C1=C(C)OC(N)=C(C#N)C1c1cccs1 (stereo unspecified) | -1.1% | 30.8% | -3.8%[57.1 µM] | -16.4% | -46.9%
CCCN(CCC)C(=O)CSc1nc2ccccc2c(=O)n1CC1COc2ccccc2O1 (stereo unspecified) | 3.7% | 13.6% | -15.7% | -5.1% | 95.7%[59 µM]
O=[N+]([O-])c1ccc(O)c(/C=N/Nc2nc3ccccc3[nH]2)c1 | 29.4% | 16.9% | ? | 31.6µM* | -9.2%
COc1cccc(C(=O)NCCS(=O)(=O)N2CCC(C)CC2)c1 | 5.3% | 15.9% | -6.4% | 6.5% | 35.5µM*
Cc1ccc(C(=O)Nc2ccc3c(c2)C(=O)N(C)C3=O)c(C)c1 | -4.2% | 37.5% | -6.4% | -2.6% | 1.5%
CCc1ccc(/C=C/C(=O)c2cc(Br)ccc(=O)c2O)cc1 | 4.3% | ? | 79.4µM* | 44.7µM* | ?
Cc1ccccc1CN1CCN(C(=O)c2cccc3ccccc23)CC1 | 3.7% | ? | 25.1µM* | 56.2µM* | 20µM*
CCn1c(-c2ccc3ncccc3c2)n[nH]c1=S | · | 29.4% | 5.01µM* | 3.0% | 10µM*
Cc1cc(Br)c2c(c1)=C(c1sc(N3CCCCCC3)nc1O)C(=O)N=2 | -3.1% | 34.7% | -18.5% | 7.3% | 7.2%[59 µM]
CN(CC(=O)Nc1ccc(F)cc1)C(=O)c1ccccc1OCc1ccc(F)cc1 | -11.2% | 31.6% | 4.3% | -10.2% | 6.6%
CS(=O)(=O)N1CCc2cc(C(=O)N3CCOCC3)ccc21 | 2.2% | 23.4% | -22.5% | -2.0% | -5.9%[59 µM]
O=C(CNc1cc(S(=O)(=O)N2CCCC2)ccc1OCC(F)(F)F)Nc1ccc(SC(F)F)cc1 | -3.0% | 31.3% | -22.6% | -7.1% | ?
CC(=O)Nc1ccc(NC(=O)CCc2nc3sc4c(c3c(=O)[nH]2)CCCC4)cc1 | -4.9% | 22.2% | -31.5% | -5.5% | 15.7%[0.501 µM]
O=C(NC1CCCCC1)C(c1ccc(Cl)cc1)N(C(=O)c1cnccn1)c1ccc2c(c1)OCO2 (stereo unspecified) | -5.1% | 21.6% | -10.5% | 7.7% | 21.5%[59 µM]
Cc1cccc(NC(=O)c2ccc(C(=O)Nc3cccc(C)c3)nc2)c1 | 16.6% | 14.6% | -9.0% | 3.1% | -3.6%[59 µM]
COc1cc(NS(=O)(=O)c2ccc(Nc3nc(-c4ccccc4)cs3)cc2)nc(OC)n1 | ? | -21.6% | ? | 50.1µM* | ?
CC1(C)CC(=O)c2cc(C#N)c(=O)n(-c3ccc(Cl)cc3)c2C1 | -0.1% | 36.0% | -6.8% | 3.6% | 14.1µM*
Cn1c2c(c(=O)[nH]c1=O)C(c1cccc(O)c1)C1=C(N2)c2ccccc2C1=O (stereo unspecified) | 9.2% | -13.3% | -34.0% | ? | 31.6µM*
SMILES | GLS inhibitor | HP1b binding inh | JMJD2A Tudor | BAZ2B inh | G9a block
COc1ccc(N2C(=O)CN=C2Nc2nc(C)cc(C)n2)cc1 | -5.7% | 6.9% | 44.7µM* | 5.2% | -18.2%[12.7 µM]
Oc1c(Cl)cc(Cl)cc1C=Nc1cc(C(F)(F)F)ccc1N1CCc2ccccc2C1 | ? | 51.7% | -19.0% | -5.7% | 5.7%[2.33 µM]
Clc1ccc(CSc2nnc(-c3cccnc3)n2Cc2ccco2)c(Cl)c1 | -2.9% | 2.7% | -14.2% | -24.1% | 35.5µM*
COc1ccccc1NC(=O)CSc1nnc(-c2ccccn2)o1 | 2.8% | 32.2% | -19.1% | -25.8% | 7.9%
Cc1cc(-c2ccccc2)c2c(=O)n(-c3ccccc3)[nH]c2n1 | -0.1% | 5.4% | -33.6% | ? | 11.2µM*
CN(C)c1ccc(N=Nc2ccccc2C(=O)OCC(=O)NCC2CCCCC2)cc1 | 4.5% | ? | 7.94µM* | 8.91µM* | 7.94µM*
Cc1cc(NC(=O)Cc2ccsc2)ccc1Br | -1.4% | 47.9% | -3.9% | 8.3% | -10.9%
CN(Cc1nccn1C)C(=O)CC1C(=O)NCCN1Cc1ccc(F)cc1Cl (stereo unspecified) | -9.5% | 25.5% | ? | -17.4% | 39.8µM*
Cc1ccc2nc3sc(C(=O)NCc4ccco4)c(N)c3cc2c1 | -2.8% | 44.7% | -20.7% | -30.3% | 1.58µM*
CNC(=O)c1ccc2nc(-c3ccco3)c(-c3ccco3)nc2c1 | · | 17.8µM* | 17.8µM* | · | ·
CCn1c(=O)c(C(=O)CN2CCCc3ccccc32)c(N)n(Cc2ccccc2)c1=O | ? | ? | 35.5µM* | ? | -12.5%[59 µM]
NC(=O)[C@@H]1CCOc2c(F)cc([N+](=O)[O-])cc2C(=O)N[C@@H](CO)C(=O)NCC(=O)N1 | 0.5% | 19.2% | -12.1% | -17.5% | ?
CC(C)CC(=O)Nc1cccc(-c2nc3ccccc3[nH]2)c1 | 56.8% | -5.0% | -11.0%[11.4 µM] | -24.2% | 3.9%
COc1ccc(NC(=O)CSc2ccc(C)cc2)cc1 | -8.0% | 38.0% | -10.4% | -3.3% | -30.1%[59 µM]
CC1CN(C(=O)CCC(=O)NC(C)c2ccccc2)c2cc(Cl)ccc2O1 (stereo unspecified) | 0.0% | 26.0% | -14.6% | -28.4% | 11.4%
COc1cc(C)c(N)cc1C(C)C | 2.3% | ? | ? | ? | ?
O=C(Nc1ccc(N2CCCC2)cc1)C(Cl)c1ccccc1 (stereo unspecified) | -19.6% | 44.7µM* | 28.2µM* | 50.1µM* | 10µM*
O=C(COC(=O)c1ccc(Br)o1)Nc1ccc2[nH]c(=O)[nH]c2c1 | -8.6% | 25.4% | -9.8% | 7.1% | 17.2%[12.7 µM]
COc1ccc(-n2c(C)cc(C(=O)COC(=O)Cn3cnc4ccccc43)c2C)cc1 | 1.0% | -15.8% | ? | ? | 15.8µM*
CCn1cc(C(=O)O)c(=O)c2cc(F)c(N3CCN(C(=S)NC(=O)c4ccc(F)c(F)c4)CC3)cc21 | 14.1% | -1.2% | -25.2% | -19.0% | 50.1µM*
C[N+](C)(C)CCC(=O)c1cccc2ccccc12 | · | · | · | · | 0.501µM*

Screening data (PubChem BioAssay)
